# Shown are actives, neighbours in structure and some others; about 4.7% of the full set was active somewhere.
# D1 potentiator – enhances dopamine response at the human D1 receptor; P21728; 0.036% of 360,000 active; HEK293 TREx D1 cells, calcium flux, dopamine EC20 potentiation; potentiation, % at 10 µM; in the data active = potentiation above about 30%; note: 0% is about no effect
# Target sequence (P21728 whole entry, looked up): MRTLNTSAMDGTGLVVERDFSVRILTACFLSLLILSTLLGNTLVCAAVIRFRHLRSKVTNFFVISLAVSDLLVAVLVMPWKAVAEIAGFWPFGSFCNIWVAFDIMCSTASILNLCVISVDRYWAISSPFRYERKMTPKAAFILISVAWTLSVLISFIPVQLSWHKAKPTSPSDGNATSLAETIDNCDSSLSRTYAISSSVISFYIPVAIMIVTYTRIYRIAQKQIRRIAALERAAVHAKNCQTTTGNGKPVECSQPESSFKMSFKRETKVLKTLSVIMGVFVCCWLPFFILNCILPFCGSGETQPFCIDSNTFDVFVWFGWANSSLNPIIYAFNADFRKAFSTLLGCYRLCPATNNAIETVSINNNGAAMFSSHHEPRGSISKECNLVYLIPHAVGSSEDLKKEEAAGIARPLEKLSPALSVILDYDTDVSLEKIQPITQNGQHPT
# D1 antag – human D1 dopamine receptor antagonism; activity change, negative = inhibition, % at 10 µM; HEK293 TREx D1 cells, calcium flux, dopamine EC80; active compounds read low; 3.2% of 360,000 active; P21728; in the data active = activity change below about -30%; note: % is set by controls: 0 for no effect and ±100 for the full control effect
#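 Tetracycline-induced HEK293 T-REx cells with force-coupled D1 receptor were loaded with a no-wash calcium dye. Compound was added after a 10 s baseline and read kinetically for 180 s; EC80 dopamine was then added and calcium flux followed another 180 s.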
# D1 ag – agonists of human D1 dopamine receptor | P21728 | HEK293 T-REx D1 cells, calcium flux, agonist mode | activation, % at 2 µM | 1% of 360,000 active; in the data active = activation above about 30%; note: 0% is about no effect
#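 Inducible HEK293 T-REx D1 cells, force-coupled to calcium signalling, were plated at 4000 cells/well with tetracycline and held overnight at 30 C. After no-wash calcium dye loading, compound-evoked calcium rise over 180 s flagged agonists.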
# TRHR agonist-1 – TRH receptor (human) agonism; 0.18% of 360,000 active; TRHR cells, calcium flux fluo-8, FDSS agonist mode; activation, % at 2 µM; P34981; in the data active = activation above about 30%; note: 0% is about no effect
#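 In this calcium-flux screen, cells bearing human TRHR are dye-loaded with fluo-8, baselined for 10 cycles, then exposed to library compounds; positive kinetic calcium responses during the agonist phase mark hits, with TRH as control.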
# TRHR enhancer-1 – TRH receptor (human) allosteric enhancement | P34981 | TRHR cells, fluo-8 calcium fluorescence, EC20 TRH enhancement | enhancement, % at 2 µM | 0.66% of 360,000 active | AID 493056; in the data active = enhancement above about 30%; note: 0% is about no effect
#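 TRHR-expressing cells loaded with fluo-8 calcium dye were read kinetically (ex 480/em 530) during compound addition, then stimulated with an EC20 of TRH (10 nM final). Enhancement of the Gq-mediated intracellular calcium response was scored.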
# TRHR enhancer-2 – confirmation of human TRH receptor allosteric enhancers; activity change, negative = inhibition, % at 46.1 µM; 970 tested, under 10 active; shares compounds with TRHR enhancer-1; TRH receptor cell assay, enhancer confirmation qHTS;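 note: compound effect scored on response to added TRH at EC20 of 10 nM; 0% is about no effect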
# TRHR agonist-2 – human TRH receptor agonism confirmation; shares compounds with TRHR enhancer-1; TRHR-expressing cells, agonist activation read-out; 8% of 970 active; Potency, µM (doses to about 46.1 µM), without a hit: at the highest dose activation, actives largely listed as activators; note: potency is the fitted concentration of half-maximal effect; 0% is about no effect; nearly all actives have a fitted effect of over 75% in size
# * hit, by the source's call; ? = inconclusive; . = no result given. Unless noted, calls come from the whole dose curve; as a rule, active = well fitted curve in the direction sought with a large enough effect; inconclusive = small, poorly fitted or top-dose-only effect, or another doubt; inactive = no such curve, though single readings can be large; an effect the other way counts as inactive or inconclusive.
SMILES,D1 potentiator,D1 antag,D1 ag,TRHR agonist-1,TRHR enhancer-1,TRHR enhancer-2,TRHR agonist-2
Cc1cc(Cl)ccc1NS(=O)(=O)c1ccc2c(c1)CCN2S(C)(=O)=O,-3.2,-4.8,1.3,-0.1,0.6,.,.
Cc1cccc(C(c2sc3nc(-c4ccco4)nn3c2O)N2CCOCC2)c1 (stereo not drawn),-1.9,.,0.0,-0.1,19.5,.,.
C=CCC(CC)C(=O)NC(=O)N1CCCc2ccccc21 (stereo not drawn),-1.2,-7.2,2.6,-0.4,42.1*,-4.6,0.4%
COc1ccc(SCCN2CC[C@@H](C(C)(C)C)CCC2=O)cc1,0.3,.,24.9,-0.3,7.4,.,.
CCOC(=O)c1[nH]c(C)c(C(=O)NC)c1C,0.9,-5.4,1.6,-1.0,10.3,.,.
Fc1ccccc1N1CCN(c2ncc3c(n2)CCN(Cc2cc(Br)cs2)C3)CC1,0.4,-10.5,-0.2,0.7,3.5,.,.
O=C(Cc1ccccc1F)Nc1cccc2cccnc12,-0.9,5.0,-0.8,0.0,6.2,.,.
Cc1cc(O)c(C2(C(F)(F)F)NCCNC2=O)cc1C (stereo not drawn),-5.5,1.5,3.5,1.5,42.8*,-2.9,-0.3%
O=C(CCN1C(=O)C2C3CCC(C3)C2C1=O)OCC(=O)c1cccc([N+](=O)[O-])c1 (stereo not drawn),5.0,-5.6,2.9,0.5,2.1,.,.
O=C(COc1ccccc1[N+](=O)[O-])N(C1CCCCC1)C1CCS(=O)(=O)C1 (stereo not drawn),-3.5,15.4,3.4,0.6,-3.6,.,.
Cc1ccccc1NS(=O)(=O)c1ccc2c3c(cccc13)C(=O)N2C,-0.3,-6.9,2.2,-1.3,60.6*,-8.5,-0.3%
O=[N+]([O-])c1ccc(/C=C/C2=NN(c3ccccc3)C(c3ccco3)C2)o1 (stereo not drawn),0.3,-4.4,97.2*,39.9*,-9.4,-4.8,?
COC(=O)c1ccccc1C(=O)N1CCCC(CNC(=O)c2ccc(F)cc2)C1 (stereo not drawn),-7.1,20.1,0.8,0.2,-2.8,.,.
Cn1c(O)c(N=NC(=N)N)c2ccccc21,-10.2,-14.1,1.7,0.9,66.4*,-1.7,-0.6%
CCOC(=O)c1cc(C)sc1NC(=O)CSC1=NCCS1,-4.5,1.7,1.6,-0.1,55.6*,-5.3,5.7%
Cc1oc(-c2ccc(C(=O)NCCN(C)C)cc2)nc1CS(=O)(=O)c1ccccc1,-3.1,-12.7,-0.8,0.5,4.6,.,.
COc1ccc(NC2=C(c3ccc(C(F)(F)F)cc3)C(=O)c3ccccc32)cc1,1.1,0.6,2.0,0.7,0.4,.,.
CC(C)(C)c1ccc(-c2csc(NNC3=NCCCCC3)n2)cc1,0.6,.,-0.2,0.4,55.1*,7.0,5.8%
CC(=O)Oc1ccc(-c2cccc(C(=O)NCCO)c2)cc1,-4.0,11.2,1.1,0.0,43.2*,-1.9,-0.7%
COc1ccc(NC(=O)Cn2nc(-c3ccncc3)ccc2=O)cc1Cl,0.7,4.7,0.6,0.4,-4.2,.,.
CC(=O)NS(=O)(=O)c1ccc(N=NN2CCCCCC2)cc1,4.8,-0.3,-1.0,0.3,-3.6,.,.
CCN1C(=O)c2ccccc2S(=O)(=O)c2ccc(C(=O)NC(C)C)cc21,-11.5,-25.4,0.0,0.7,53.0*,-3.4,-0.3%
Cc1cc(NCc2cccnc2)nc(N)n1,3.4,15.7,1.9,0.3,8.3,.,.
CCCN1C=CC(=CC=C(C#N)C#N)C=C1,-0.7,-2.9,128.9*,41.8*,-1.3,-1.3,18.4µM*
CC(C)NC(=O)C(c1ccc(F)cc1)N(Cc1ccco1)C(=O)CCC(=O)Nc1ccccn1 (stereo not drawn),3.0,2.0,0.8,-0.2,-2.4,.,.
O=C(N/N=C/c1ccc(N2CCOCC2)c([N+](=O)[O-])c1)c1ccc(F)cc1,-0.6,.,-1.0,-0.5,99.8*,6.5,1.6%
COc1cc(Cn2nnc3ccccc32)cc(Br)c1O,-0.6,6.3,7.5,1.0,-0.3,.,.
O=S(=O)(NCC1CCCO1)c1ccc(Cl)cc1 (stereo not drawn),0.0,-3.8,3.8,0.0,45.5*,-2.2,0.9%

# Compound activity from PubChem BioAssay.
